PubChem BioAssay (NCI)
Values joined by “and” are separate entries in the source; they are usually repeats but may differ in a detail not shown here. Identical values can stand only once. Compounds without any hit were thinned out: in the full panel of roughly 83,000, 20% have a hit.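 The endpoint reported here, percent growth, reads 100 for growth as untreated, 0 for no net growth and -100 for all cells dead.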 Active and inactive are the calls of the source. How the source made its calls: active means growth percent below 10; inactive means the rest.

Experiments:
Assay in all cases: NCI-60 one-dose screen, 48 h (100 = growth as untreated, 0 = no growth, -100 = all killed)
Conditions in all cases: 10 µM unless noted
NCI-H23 lung = test system: NCI-H23 lung
NCI-H226 lung = test system: NCI-H226 lung
NCI-H322M lung = test system: NCI-H322M lung
HOP-62 NSCLC = test system: HOP-62 NSCLC
NCI-H460 lung = test system: NCI-H460 lung
HOP-92 NSCLC = test system: HOP-92 NSCLC
NCI-H522 lung = test system: NCI-H522 lung
A549/ATCC NSCLC = test system: A549/ATCC NSCLC
786-0 renal = test system: 786-0 renal
COLO 205 colon = test system: COLO 205 colon
DU-145 prostate = test system: DU-145 prostate
K-562 leukemia = test system: K-562 leukemia
MALME-3M melanoma = test system: MALME-3M melanoma
MDA-MB-231 breast = test system: MDA-MB-231 breast
RXF 393 renal = test system: RXF 393 renal
SF-268 CNS = test system: SF-268 CNS
SF-295 CNS = test system: SF-295 CNS
SF-539 CNS = test system: SF-539 CNS
UACC-257 melanoma = test system: UACC-257 melanoma
M14 melanoma = test system: M14 melanoma

Measured: growth

Cc1ccc(NC(=O)c2ccc(CN3CCN(C)CC3)cc2)cc1Nc1nccc(-c2cccnc2)n1
active: K-562 leukemia 2.02%
inactive: NCI-H23 lung 82.9% and 76.2% | NCI-H226 lung 89.4% and 78.2% | NCI-H322M lung 104% | HOP-62 NSCLC 84.9% | NCI-H460 lung 96.8% and 83.9% | HOP-92 NSCLC 56.3% and 66.4% | NCI-H522 lung 51.2% | A549/ATCC NSCLC 96.2% and 62.2% | 786-0 renal 95% and 88.6% | COLO 205 colon 101% and 78.3% | DU-145 prostate 85.6% and 88.2% | MALME-3M melanoma 114% and 79.6% | MDA-MB-231 breast 88.8% and 81.3% | RXF 393 renal 94.3% and 69.3% | SF-268 CNS 104% and 74.5% | SF-295 CNS 84.9% and 66.4% | SF-539 CNS 75.5% and 38.2% | UACC-257 melanoma 97.2% and 29.6% | M14 melanoma 113% and 82.7%

CCOC(=O)c1cc2c(n1Cc1cc(OC)cc(OC)c1Br)-c1nc(NC(C)=O)sc1CCC2
inactive: NCI-H23 lung 73.2% | NCI-H226 lung 71.3% | NCI-H322M lung 80.2% | HOP-62 NSCLC 80.4% | NCI-H460 lung 82.2% | HOP-92 NSCLC 46.6% | NCI-H522 lung 53.5% | A549/ATCC NSCLC 42.8% | 786-0 renal 78% | COLO 205 colon 82.2% | DU-145 prostate 89.3% | K-562 leukemia 81.4% | MALME-3M melanoma 122% | MDA-MB-231 breast 74.7% | RXF 393 renal 61% | SF-268 CNS 67.1% | SF-295 CNS 76.4% | SF-539 CNS 85.6% | UACC-257 melanoma 53% | M14 melanoma 84.9%

O=C1OCC2=C1C(c1cccc(C(F)(F)F)c1)c1cc3c(cc1N2CCO)CCC3 (stereo not given)
active: NCI-H460 lung 3.4% | NCI-H522 lung -18.4% | COLO 205 colon -55.2% | DU-145 prostate -6.77% | K-562 leukemia 7.05% | SF-295 CNS 1.03% | SF-539 CNS -15.6% | M14 melanoma 0.275%
inactive: NCI-H23 lung 25.7% | NCI-H226 lung 40.2% | NCI-H322M lung 45% | HOP-62 NSCLC 15.9% | HOP-92 NSCLC 64.2% | A549/ATCC NSCLC 12.4% | 786-0 renal 17% | MALME-3M melanoma 43.9% | MDA-MB-231 breast 28.4% | RXF 393 renal 49.7% | SF-268 CNS 17.3% | UACC-257 melanoma 67.8%

O=C1C=C(Nc2ccccc2)c2ncccc2C1=O
active: NCI-H23 lung -43.1% | NCI-H226 lung -46.6% | NCI-H322M lung -97.5% | HOP-62 NSCLC -90.4% | NCI-H460 lung -69.4% | HOP-92 NSCLC -79.9% | NCI-H522 lung -75.3% | A549/ATCC NSCLC -49% | 786-0 renal -91.9% | COLO 205 colon -76.6% | DU-145 prostate -95.4% | K-562 leukemia -48% | MALME-3M melanoma -91.3% | MDA-MB-231 breast -18% | RXF 393 renal -96.4% | SF-268 CNS -61.9% | SF-295 CNS -97.5% | SF-539 CNS -87.3% | UACC-257 melanoma -97.7% | M14 melanoma -86.3%

COc1cc(Cl)cc(-c2nn(C(=O)NS(=O)(=O)c3ccc(Cl)cc3)cc2-c2ccncc2)c1
inactive: NCI-H23 lung 89.1% | NCI-H226 lung 70.7% | NCI-H322M lung 96.5% | HOP-62 NSCLC 59.4% | NCI-H460 lung 111% | HOP-92 NSCLC 26.6% | NCI-H522 lung 74.3% | A549/ATCC NSCLC 65.1% | 786-0 renal 67.9% | COLO 205 colon 72.1% | DU-145 prostate 83.8% | K-562 leukemia 82.2% | MALME-3M melanoma 78.1% | MDA-MB-231 breast 56.8% | RXF 393 renal 71.2% | SF-268 CNS 67.5% | SF-295 CNS 90.6% | SF-539 CNS 39.6% | UACC-257 melanoma 113% | M14 melanoma 72.7%

COc1ccc(NC(=O)Nc2ccccc2CNc2nc(Nc3ccc(OCCN4CCCC4)cc3)ncc2Cl)cc1
active: HOP-62 NSCLC 6.02% | NCI-H460 lung -70.9% | HOP-92 NSCLC 4.83% | NCI-H522 lung -3.26% | 786-0 renal -84% | COLO 205 colon 1.65% | K-562 leukemia 0.588% | MALME-3M melanoma -63.7% | MDA-MB-231 breast -59.1% | RXF 393 renal -75.6% | SF-539 CNS -84.2% | UACC-257 melanoma -46.8% | M14 melanoma -75.6%
inactive: NCI-H23 lung 43.1% | NCI-H226 lung 76.1% | NCI-H322M lung 36.5% | A549/ATCC NSCLC 18.4% | DU-145 prostate 18% | SF-268 CNS 35.8% | SF-295 CNS 11.1%

C=CCNC(=O)Cc1c(-c2ccc(OC)cc2)oc2c(OC)c3c(c(OC)c12)OCO3
inactive: NCI-H23 lung 96.2% | NCI-H226 lung 101% | NCI-H322M lung 97.9% | HOP-62 NSCLC 105% | NCI-H460 lung 102% | HOP-92 NSCLC 114% | NCI-H522 lung 92.7% | A549/ATCC NSCLC 95.2% | 786-0 renal 104% | COLO 205 colon 117% | DU-145 prostate 104% | K-562 leukemia 102% | MALME-3M melanoma 106% | MDA-MB-231 breast 91.1% | RXF 393 renal 90.8% | SF-268 CNS 96.2% | SF-295 CNS 106% | SF-539 CNS 103% | UACC-257 melanoma 105% | M14 melanoma 101%

COc1ccc(-c2cc(-c3cccc(Cl)c3)c(C#N)c(=O)[nH]2)c(OC)c1
inactive: NCI-H23 lung 92.2% | NCI-H226 lung 101% | NCI-H322M lung 96% | HOP-62 NSCLC 99.2% | NCI-H460 lung 98.7% | HOP-92 NSCLC 68% | NCI-H522 lung 90.6% | A549/ATCC NSCLC 96.4% | 786-0 renal 89.7% | COLO 205 colon 121% | DU-145 prostate 97.3% | K-562 leukemia 98.2% | MALME-3M melanoma 93.7% | MDA-MB-231 breast 102% | RXF 393 renal 90.8% | SF-268 CNS 90% | SF-295 CNS 98.2% | SF-539 CNS 92.6% | UACC-257 melanoma 102% | M14 melanoma 98.2%
